Hits are enriched below; roughly 4.2% of the tested compounds scored in any of these assays.
PfHsp90 yeast 2: reduces growth (ATP signal) of yeast expressing P. falciparum Hsp90; actives 0.32% (n = 310,000); S. cerevisiae expressing PfHsp90, BacTiter-Glo ATP, 48 h; yeast lacking PDR1 and PDR3 efflux regulators; AID 504621; inhibition, % at 9.4 µM;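 active = every replicate shows inhibition above about 80%, whatever the replicate mean, limit read from the data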;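 note: 0% = DMSO neutral controls and 100% = 20 µM radicicol positive controls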
tim10-1 inh: growth inhibitors of tim10-1 mutant yeast | actives 2.2% (n = 330,000) | S. cerevisiae tim10-1 ts strain growth, BacTiter-Glo, 24 h | inhibition, % at 20 µM;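 active = inhibition of at least 40%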;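 note: mutant grown at 25 °C; 0% = DMSO wells with yeast and 100% = wells holding no yeast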
TIM10 inh: growth inhibitors of TIM10 yeast strain | actives 1.4% (n = 330,000) | S. cerevisiae TIM10 strain growth, BacTiter-Glo luminescence, 24 h | inhibition, % at 10 µM;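 active = inhibition of 40% or more at the single tested concentration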;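 note: wild-type TIM10 isogenic control strain grown at permissive 25 °C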
NLRP3 yeast inh: inhibitors of NALP3 inflammasome in yeast; Yeast reconstituted NLRP3/ASC/caspase-1, beta-gal luminescence, 24 h; inhibition, % at 10 µM; actives 0.39% (n = 330,000); AID 2825;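 active = inhibition of 50% or more; inactive = inhibition below 50%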;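 note: plate controls were induced DMSO wells for no effect and uninduced yeast grown without galactose for full effect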
NALP1 yeast inh: inhibitors of NALP1 inflammasome in yeast; inhibition, % at 10 µM; actives 0.61% (n = 280,000); AID 2071; S. cerevisiae NALP1/ASC/caspase-1 growth, X-gal OD620, 72 h; in the data active = inhibition mostly above about 24%, no sharp cut-off; inactive = mostly below about 32%
tim23-1 inh: growth inhibitors of tim23-1 mutant yeast. S. cerevisiae tim23-1 growth, BacTiter-Glo luminescence, 24 h. AID 463212. actives 1.3% (n = 330,000). inhibition, % at 20 µM;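 active = growth inhibition of the mutant yeast at or above 50%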;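 note: temperature-sensitive mutant grown at 25 °C; plate controls were DMSO-treated mutant yeast for no effect and medium wells lacking yeast for full effect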
tim10-1 conf: confirmation of tim10-1 mutant yeast growth inhibitors. inhibition, % at 20 µM. actives 56% (n = 7,400). S. cerevisiae tim10-1 ts strain growth, BacTiter-Glo, 24 h. shares compounds with tim10-1 inh. AID 463213;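 active = inhibition of yeast growth at or above a set limit in either of two repeat tests at 20 µM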;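 note: tim10-1 mutant grown at permissive 25 °C to find synthetic lethal compounds; 0% = DMSO yeast wells and 100% = medium wells without yeast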
TIM10 conf: TIM10 yeast growth inhibition, confirmed; shares compounds with TIM10 inh; S. cerevisiae tim10 strain growth, BacTiter-Glo luminescence, 24 h; inhibition, % at 10 µM; actives 63% (n = 4,600);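 active = inhibition of yeast growth at or above a set limit in either of two replicates at 10 µM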;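 note: this counterscreen used the strain with wild-type TIM10; 0% = yeast with DMSO and 100% = medium wells lacking yeast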
tim23-1 confirm: tim23-1 yeast growth inhibition, confirmed | shares compounds with tim23-1 inh | S. cerevisiae tim23-1 growth, BacTiter-Glo luminescence, 24 h | inhibition, % at 20 µM | actives 83% (n = 4,400);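 active = inhibition above about 39% in either of two replicate wells at 20 µM, limit read from the data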;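 note: temperature-sensitive tim23-1 mutant grown at 25 °C; 0% = DMSO wells with yeast and 100% = medium wells without yeast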
Starred values were filed as active, the others as inactive; / = no result given.

SMILES	PfHsp90 yeast 2	tim10-1 inh	TIM10 inh	NLRP3 yeast inh	NALP1 yeast inh	tim23-1 inh	tim10-1 conf	TIM10 conf	tim23-1 confirm
CCOc1ccc(C(=O)c2ccncc2)cc1	6	1	-10	8	4	9	/	/	/
Oc1c(C(c2ccccn2)N2CCC(Cc3ccccc3)CC2)cc(Cl)c2cccnc12 (centres undefined)	/	43*	27	15	14	55*	28	/	68*
O=C(c1ccc(Cl)cc1)C(CN1CCCC1)c1ccccc1 (centres undefined)	-50	62*	46*	24	43*	57*	26	51*	6
Cc1cccc(/C(N)=N/OC(=O)c2ccco2)c1	-3	42*	26	3	13	59*	32*	/	43*
CC(O)(CS(=O)(=O)Cc1ccc(Cl)cc1)C(=O)Nc1cccc(C(F)(F)F)c1 (centres undefined)	0	23	6	11	-1	7	/	/	/
CCCN(CCC)S(=O)(=O)c1ccc(C(=O)Nc2nnc(-c3cccc(OC)c3)o2)cc1	-41	36	7	6	28	7	/	/	/
Fc1ccccc1-c1nc(NC2CCCC2)c2ccccc2n1	-28	52*	52*	10	25	67*	50*	48*	75*
O=C(Nc1nc2ccccc2s1)C1CC(=O)N(c2ccc(Br)cc2)C1 (centres undefined)	-31	49*	46*	15	35	73*	37*	36*	74*
NC(=O)Cc1ccc(C(=O)CSc2nnc(-c3ccncc3)n2C2CC2)s1	-32	14	-5	5	/	10	/	/	/
CCOc1cc(/C=C2\C(=O)N(c3cccc(C(F)(F)F)c3)C(=O)c3ccccc32)ccc1O	3	42*	30	3	0	65*	34*	/	47*
COc1ccc(-c2n[nH]c(C)c2-c2cnn(-c3ccccc3)c2)c(O)c1	23	51*	50*	21	-73	60*	42*	44*	50*
Cc1ccc(C(=O)N[C@H](C(=O)Nc2ccc(N3CCOCC3)cc2)C(C)C)cc1	/	-5	-2	11	/	7	/	/	/
COc1ccccc1C(=O)Nc1ccc(S(=O)(=O)N2CCCC2)cc1	6	27	37	28	-5	22	/	/	/
Cc1cccc(CSc2cccc3cccnc23)c1	/	46*	37	41	-7	51*	40*	/	50*
c1ccc2c(c1)OCCc1c-2[nH]c2ccccc12	-66	46*	20	15	11	61*	42*	/	58*
Cc1cc(C)cc(N=Cc2ccc([N+](=O)[O-])s2)c1	106*	56*	83*	19	34	55*	71*	86*	74*
Cc1ccc(-n2nc(C)cc2Nc2ncc(Cl)cc2Cl)cc1	-4	33	14	28	28	31	/	/	/
Oc1ccc(/C=N/Nc2ccc(C(F)(F)F)cn2)c(O)c1	4	65*	65*	30	5	78*	44*	72*	78*
O=[N+]([O-])c1ccc2nc(NS(=O)(=O)c3ccc(F)cc3)sc2c1	-11	-28	11	15	9	2	/	/	/
Cc1ccc(-n2cnc3scc(-c4cccs4)c3c2=O)cc1	-11	41*	31	15	36	50*	45*	/	58*
CCO[C@@H]1OC(C(=O)N2CCOCC2)=C[C@H](c2ccc(C(F)(F)F)cc2)[C@H]1CCCO	-28	14	17	10	-4	20	/	/	/
Fc1cnc(N/N=C/c2ccc(-c3ccc(Br)cc3)o2)nc1N1CCOCC1	-5	43*	33	11	-15	51*	24	/	33
Cc1ccccc1NC(=O)Cc1nc(COC(=O)Cc2c(F)cccc2Cl)cs1	-31	17	7	32	/	38	/	/	/
O=C(N/N=C/c1ccco1)c1cc(-c2ccccc2)nc2ccccc12	1	20	21	11	14	32	/	/	/
CCOc1c(OC(C)=O)ccc(/C=C/c2ccc3cccc(OC(C)=O)c3n2)c1[N+](=O)[O-]	-25	6	14	5	14	30	/	/	/
SMILES	PfHsp90 yeast 2	tim10-1 inh	TIM10 inh	NLRP3 yeast inh	NALP1 yeast inh	tim23-1 inh	tim10-1 conf	TIM10 conf	tim23-1 confirm
O=C(c1cn(-c2ccccc2)nc1-c1ccc(Cl)cc1)N1CCOCC1	-32	35	31	10	20	46	/	/	/
Oc1[nH]c2ccccc2c1N=Nc1ncnc2c1oc1ccccc12	/	7	5	11	2	0	/	/	/
Oc1c(Cl)cc(Cl)cc1/C=N/NC(=S)NC1CC2C=CC1C2 (centres undefined)	-20	48*	36	13	-12	57*	50*	/	72*
N/C(=N\OC(=O)C1CCCCC1)c1ccc(Cl)cc1	-19	63*	48*	-4	4	53*	53*	43*	38*
O=C(NCC1CC1)c1ccc2c3n(nc2c1)-c1ccccc1CO3	/	42*	45*	25	7	69*	42*	44*	69*
O=C(Nc1ccc(C(F)(F)F)cc1[N+](=O)[O-])O[C@H]1[C@H](Cc2ccccc2)NS(=O)(=O)[C@H]2C[C@@H]3C=C[C@]12O3	-2	-1	-11	10	/	-2	/	/	/
N/C(=N\OC(=O)c1ccco1)c1ccc(Br)cc1	-27	58*	56*	5	0	62*	54*	51*	76*
O=C(COC(=O)C1CCN(c2ccc(C(F)(F)F)cn2)CC1)Nc1ccc(Cl)cc1	/	43*	19	19	/	56*	46*	/	60*
COc1cc(C(=O)Nc2ccc(C)c(S(=O)(=O)N(C)C)c2)ccc1OCC(=O)N1CCOCC1	31	-8	-10	21	/	11	/	/	/
COc1ccc(/C=N/n2c(C3CCCCC3)n[nH]c2=S)c(OC)c1	-8	40*	29	14	-9	58*	20	/	48*
CCc1nc(Nc2ccncc2)c2oc3ccccc3c2n1	5	6	6	-3	7	-2	/	/	/
Cc1ccc(C(=O)OCC(=O)NN2C(=O)NC3(CCC(C)CC3)C2=O)cc1 (centres undefined)	/	-6	-4	0	/	7	/	/	/

Screening results deposited in PubChem BioAssay by several laboratories.
